High-throughput results as filed in PubChem.
LMNA splice mod = qHTS Assay for Modulators of Lamin A Splicing; HeLa LMNA splicing GFP/RFP minigene ratio, 48 h; Potency, µM (series often up to 46.1 µM), for the others: at the top dose ratio change, negative = inhibition, most hits filed as inhibitors; actives 0.01% (n = 200,000); AID 1487, 2009; active means well fitted inhibition curve with a large enough effect in the signal ratio, with a control signal flat, not every such curve was filed as active; inconclusive means small, poorly fitted or top-dose-only effect, or effect the other way, or a change in a side signal; the % refers to the signal ratio; further: on the % scale 0 is the no-effect control and ±100 the full control effect
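Read-out is the ratio of GFP to DsRed2 object intensity, acquired by 488 nm laser-scanning cytometry on HeLa lamin A-EGFP minigene reporter cells. Compound incubation 48 hrs at 37 °C in Opti-MEM with 2% FBS; DMSO 0.5% final.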
HPGD block = qHTS Assay for Inhibitors of HPGD (15-Hydroxyprostaglandin Dehydrogenase) | 15-hydroxyprostaglandin dehydrogenase [NAD(+)] (Homo sapiens), P15428 | purified HPGD, NADH fluorescence kinetic, PGE2 substrate | Potency, µM, without a hit: at the highest dose activity change, negative = inhibition, usual class: inhibitors | actives 4.3% (n = 150,000) | AID 894, 2007; active means well fitted inhibition curve with a large enough effect, not every such curve was filed as active; inconclusive means small, poorly fitted or top-dose-only effect, or another doubt; inactive means no such curve, though single readings can be large or run the other way; further: on the % scale 0 is the no-effect control and ±100 the full control effect
Target sequence (P15428 whole entry, looked up): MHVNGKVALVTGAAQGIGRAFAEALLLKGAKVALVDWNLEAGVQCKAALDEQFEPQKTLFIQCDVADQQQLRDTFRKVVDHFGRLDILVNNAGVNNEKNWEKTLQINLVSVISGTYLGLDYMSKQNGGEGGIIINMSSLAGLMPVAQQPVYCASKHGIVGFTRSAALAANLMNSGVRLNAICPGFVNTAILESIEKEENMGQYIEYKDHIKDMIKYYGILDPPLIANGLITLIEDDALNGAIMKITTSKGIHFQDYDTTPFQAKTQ
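20 nM HPGD preincubated 15 min at room temperature with compound in 50 mM Tris-HCl pH 8, 0.01% Tween 20. Started with 1 mM NAD+ and 30 uM prostaglandin E2; NADH fluorescence (360/450 nm) read 5 times over 30-s intervals, last minus first.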
HTT aggregate = qHTS Multiplex Assay to Identify Dual Action Probes in a Cell Model of Huntington: Aggregate Formation (GFP). PC12 HttQ103-GFP aggregates, Acumen cytometry, 40 h. Potency, µM (top dose mostly 46.1 µM), for the others: at the top dose activity change, negative = inhibition, usual class: inhibitors. actives 1.1% (n = 220,000); further: on the % scale 0 is the no-effect control and ±100 the full control effect; nearly all actives have a fitted effect of over 60% in size
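Compounds (qHTS titration) were added to PC12 cells expressing an ecdysone-driven HTT exon 1 Q103–GFP fusion after induction with 100 nM tebufenozide. Aggregate formation was measured as GFP objects in cell lysates.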
ALDH1A1 inh = qHTS Assay for Inhibitors of Aldehyde Dehydrogenase 1 (ALDH1A1). Potency, µM (highest dose often 75.3 µM), without a hit: at the top dose activity, negative = inhibition, most hits filed as inhibitors. actives 7.3% (n = 220,000). Purified ALDH1A1, NADH fluorescence, propionaldehyde substrate. AID 1030, 2008. Aldehyde dehydrogenase 1A1 (Homo sapiens), P00352; active means well fitted inhibition curve with a large enough effect, not every such curve was filed as active; inconclusive means small, poorly fitted or top-dose-only effect, or another doubt; inactive means no such curve, though single readings can be large or run the other way;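 further: plate controls were no enzyme wells and a reference inhibitor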
Target sequence (P00352 whole entry, looked up): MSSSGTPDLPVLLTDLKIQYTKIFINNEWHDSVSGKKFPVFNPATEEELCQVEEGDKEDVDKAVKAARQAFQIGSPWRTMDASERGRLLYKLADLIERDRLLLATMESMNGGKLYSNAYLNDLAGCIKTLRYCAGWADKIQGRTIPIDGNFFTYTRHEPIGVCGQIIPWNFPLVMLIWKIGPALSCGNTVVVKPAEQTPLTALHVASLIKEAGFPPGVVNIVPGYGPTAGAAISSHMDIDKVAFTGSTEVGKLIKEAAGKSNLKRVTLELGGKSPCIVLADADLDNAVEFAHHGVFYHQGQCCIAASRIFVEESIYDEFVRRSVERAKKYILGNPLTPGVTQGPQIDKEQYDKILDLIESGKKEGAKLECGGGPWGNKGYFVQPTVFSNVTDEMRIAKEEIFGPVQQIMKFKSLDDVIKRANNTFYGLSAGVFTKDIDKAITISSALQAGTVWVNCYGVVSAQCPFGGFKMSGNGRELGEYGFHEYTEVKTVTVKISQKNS
HTT cytoprotect = qHTS Multiplex Assay to Identify Dual Action Probes in a Cell Model of Huntington: Cytoprotection (ATP); PC12 HTT-Q103 induced, cytoprotection, ATP luminescence, 40 h; Potency, µM (doses to about 56.4 µM), for inactives: cytoprotection (ATP increase), hits mostly activators; actives 0.14% (n = 230,000); AID 1471, 2008; further: % of control where 0% means no effect; nearly all actives have a fitted effect of over 45% in size
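Compounds added alongside 100 nM tebufenozide, which induces toxic Q103 huntingtin exon 1-GFP in stable PC12 cells; surviving cells quantified by luminescent ATP measurement. Medium: phenol red-free DMEM, 5% equine and 5% calf serum.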
Starred values were filed as active, the others as inactive; ? = inconclusive; . = no result shown; ! = a repeat was not active; [ ] = dose if it differs, or a comment. The list is not random: actives were taken first. Their share in the collection is about 8.8%. Unless noted, the call rests on the fitted dose curve; in most records, active means well fitted curve in the direction sought with a large enough effect; inconclusive means small, poorly fitted or top-dose-only effect, or another doubt; inactive means no such curve, though single readings can be large; an effect the other way counts as inactive or inconclusive. Potency means the concentration at half of the fitted maximal effect.

SMILES | LMNA splice mod | HPGD block | HTT aggregate | ALDH1A1 inh | HTT cytoprotect
CC(C)NC(=O)c1nn2c(C(F)(F)F)cc(-c3ccco3)nc2c1Cl | 20%[46 µM] | . | 10%[9.22 µM] | -1% | ?
O=C(NCc1cccc(C(F)(F)F)c1)c1cc(Cl)ccc1Cl | ? | 28µM* | -7% | 7% | 27%[10 µM]
COc1ccc(C(CNC(=O)c2ccc(S(=O)(=O)N(C)C)cc2)N2CCCCC2)cc1 (stereo not given) | -4%[46 µM] | . | -1%[9.22 µM] | 10µM* | 18%[10 µM]
CN(C)C(=O)CSc1nnc2sc3ccccc3n12 | 0% | -11% | -14% | -7% | 2%
COc1ccc(-n2cc(C(=O)OCc3ccc(F)c(F)c3)c3ccccc3c2=O)cc1 | -12%[46 µM] | . | . | . | .
CN(c1nc2nonc2nc1NC1CC1)C1CCOC1 (stereo not given) | ? | . | 22%[9.22 µM] | ? | 20%[10 µM]
CC(Cc1ccccc1)C(=O)NCC1CC1 (stereo not given) | . | -6% | . | 3% | 13%
Clc1ccccc1-c1nccc(NCc2ccccc2)n1 | ? | . | . | ? | -7%
COC(=O)CN1C(=O)C(C)(C)Oc2ccc(C(=O)NC3CC3)cc21 | -2% | -4% | -22% | -3% | -13%[10 µM]
O=C(Cc1n[nH]c(=O)c2ccccc12)Nc1ccc(-c2nnc3n2CCCCC3)cc1 | 2% | 10µM* | -5%[9.22 µM] | 16µM* | 2%
Cn1ncc2c(Nc3cccc(C(=O)O)c3)ncnc21 | 5% | -18% | 0% | 13µM* | -3%
CCC(=O)N1CCCc2cc(S(=O)(=O)N3CCC(C(=O)Nc4ccc(C#N)cc4)CC3)ccc21 | -4%[46 µM] | . | . | . | .
Cn1c(=O)[nH]c2cc(-c3noc(-c4ccc(Br)cc4)n3)ccc21 | 0%[46 µM] | . | . | . | .
COC(=O)C1=C(C)NC(C)=C([N+](=O)[O-])[C@@H]1c1ccccc1C(F)(F)F | . | -7% | . | -7% | 70%
Cc1nn(CCC#N)c(N)c1C1(O)C(=O)Nc2c(Cl)cc(Cl)cc21 (stereo not given) | . | . | -4%[9.22 µM] | 4µM* | -23%[10 µM]
CCOC(=O)c1c(C)oc2nc(C)nc(NCCCN3CCN(c4ccc(F)cc4)CC3)c12 | -11%[46 µM] | . | . | . | .
S=c1[nH]nc(-c2cccs2)n1Cc1ccccc1 | ? | . | 12% | ? | 15%[10 µM]
CCOC(=O)c1ccc(Nc2nnc(C(C)(C)C)c(=O)[nH]2)cc1 | ? | . | ? | 14µM* | -42%
Fc1ccccc1CSc1nnc(-c2ccccc2)o1 | 12% | 10µM* | 1% | -13% | -36%
CCOC(=O)C(NC(C)=O)(NS(=O)(=O)c1ccccc1)C(F)(F)F (stereo not given) | 3% | -1% | 3.2µM* | 5% | -17%
Cc1ccc(NC2=C/C(=N/S(=O)(=O)c3cccs3)c3ccccc3C2=O)cc1 | ? | -3% | 3.5µM* | 12% | .
C=Cc1ccc(CN2C(=O)N(c3ccc(C)c(C)c3)S(=O)(=O)c3ccccc32)cc1 | -8%[46 µM] | . | . | . | .
Cc1ccc(S(=O)(=O)NCC2CCC(C(=O)NCCc3ccccc3)CC2)cc1 (stereo not given) | -16%[46 µM] | . | . | . | .
COc1ccccc1C(=O)OCc1cc(=O)n2nc(C3CC3)sc2n1 | 12%[46 µM] | . | . | . | .
CC1CC(C)CN(S(=O)(=O)c2ccc(NC(=S)NC(=O)c3ccccc3)cc2)C1 (stereo not given) | 4% | -27% | -20% | -4% | 18%[10 µM]
SMILES | LMNA splice mod | HPGD block | HTT aggregate | ALDH1A1 inh | HTT cytoprotect
S=C(Nc1ccc(Nc2ccccc2)cc1)N1CCN(c2ncccn2)CC1 | . | . | -5%[9.22 µM] | 13µM* | -7%
O=C(Nc1ccccc1)N1CCC2(CC1)CCN(S(=O)(=O)c1ccccc1)CC2 | . | -8% | . | 12% | -40%
CO[C@H]1COC(=O)C/C=C\[C@H](C)COC(=O)[C@@H](C)NC(=O)C/C=C\[C@@H]1C | . | . | . | 9%[13.5 µM] | ?
COc1ccc(C(=S)N2CCOCC2)cc1OS(=O)(=O)c1ccccc1[N+](=O)[O-] | -16% | 32µM* | -8% | 11µM* | 23%[10 µM]
COc1ccc(CNC(=O)CN2C(=O)c3cccnc3Oc3ccc(C)cc32)cc1 | 5%[46 µM] | . | . | . | .
Fc1ccc(COc2ccccc2CNCc2ccncc2)cc1 | ? | -3% | 10% | ? | 3%[10 µM]
COc1cc(/C=C(\NC(C)=O)C(=O)NC(C)(C)CC(C)(C)C)ccc1OC(C)=O | -11% | -8% | -12% | 5% | -15%[10 µM]
CCCn1c(O)c(C=Nc2ccccc2)sc1=S | -4%[46 µM] | . | 12%[9.22 µM] | 14µM* | -1%[10 µM]
O=C(c1ccccc1)c1ccc2nc[nH]c2c1 | 1% | 22µM* | ? | ? | 0%[10 µM]
COc1ccc(C(c2c(C)[nH]n(C(N)=S)c2=O)C(C#N)C#N)cc1 (stereo not given) | -6% | 32µM* | 13% | 13µM* | 13%[1.9 µM]
C[C@@]12C[C@H](O)[C@@H]3[C@H](CCC4=CC(=O)CC[C@]43C)[C@H]1CC[C@@H]2c1csc(-c2ccccc2)n1 | . | . | . | . | 7%[10 µM]
CCc1ccc(NC(=O)Cn2nnc(C(=O)NCc3ccc(C)cc3)c2N)cc1 | 2%[46 µM] | . | . | . | .
COc1ccc(-c2nc(N)c(C#N)c(-c3cccnc3)c2C)cc1 | . | . | 13%[9.22 µM] | . | 36%[10 µM]
Cc1ccc(C(=O)CSc2nnc(-c3ccccc3N)n2C)cc1 | ? | -22% | 13% | 11µM* | -9%
CC1=C(C(=O)Nc2ccc(Cl)cc2)C2(CCCCC2)C(C(N)=O)C(=S)N1 (stereo not given) | -4% | -3% | -4% | 7% | 8%[1.9 µM]
O=C(O)c1ccc(-c2ccccc2)[nH]c1=O | . | . | 15%[9.22 µM] | . | 12%[10 µM]
O=C(/C=C\c1ccc(O)c(O)c1)O[C@@H](Cc1ccc(O)c(O)c1)C(=O)O | . | 28µM* | . | -1% | -1%
C(=C1/CCCC2=C1Nc1ncnn1C2c1ccccc1)/c1ccccc1 (stereo not given) | ? | 25µM* | 21% | 5% | ?
N#Cc1ccccc1NC(=O)CNc1ccccc1N1CCCCC1 | 2% | -12% | 7%[9.22 µM] | 32µM* | 18%
CC(C)[C@@H](CC(=O)N[C@@H]1CCNC[C@H]1C(=O)N[C@H](CC(=O)N[C@@H](CCC(=O)O)CC(=O)O)Cc1c[nH]c2ccccc12)NC(=O)C[C@H](CO)NC(=O)[C@@H]1CNCC[C@H]1N | . | -6% | . | -7% | ?
CN1CCc2cccc3c2[C@@H]1Cc1ccc(O)c(O)c1-3 | ? | 8.9µM*! | ? | 25µM* | 27%[1.9 µM]
CC[n+]1c(/C=C/N(C)c2ccccc2)oc2ccc(F)cc21 | ? | -3% | ? | 14µM* | 5%[10 µM]
